# Test results taken from PubChem BioAssay (NCATS).
# Inconclusive results are not listed. Calls of active or inactive are those of the source. The call rests on the fitted dose curve; in most records, active means well fitted inhibition curve with a large enough effect; inconclusive means small, poorly fitted or top-dose-only effect; inactive means no such curve, though single readings can be large or run the other way.
# Assay: BET inhibitor-based combinations targeting novel dependencies in MECOM-rearranged (r) AML: HNT-34 cell line (AID 2202234); further: nearly all actives have a fitted effect of over 35% in size;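 on viability (% of control): plate controls were vehicle wells for no effect and cell-free wells for full effect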
# Conditions: HNT-34 AML viability, CellTiter-Glo luminescence, 48 h; series mostly up to 46 µM; viability (% of control): at the top concentration
# Source text: Ecotropic viral insertion site 1 (EVI1) is located on chromosome 3q26.2 as part of the MECOM (MDS and EVI1 complex) locus. Under normal hematopoiesis, EVI1 is a regulator of hematopoietic stem cell maintenance and self-renewal and EVI1 levels decrease as the cells differentiate. In approximately 5-10% of de novo acute myeloid leukemia (AML) EVI1 is aberrantly expressed, including Chromosomal inv(3)(q21;q26.2) or t(3;3)(q21;q26.2) alterations (MECOM-r) that account for about 50% of AML with EVI1 overexpression 31. AMLs with high levels of EVI1 have a poor prognosis and an overall survival time averaging between 10-14 months. EVI1 overexpression confers resistance in leukemia cells, highlighting the need to develop new targeted therapies for EVI1 overexpressing AMLs. Here, we performed an unbiased chemical drug screening by evaluating the single agent activity of a collection of 2,480 oncology-focused, approved and investigational drugs (NCATS Mechanism Interrogation Plates, MIPE v5.0) against a panel of seven AML cell lines. These included four MECOM-r cell-lines (AML-191, AML-194, UCSD-AML1 and HNT-34) and three non-MECOM-r AMLs (MV4-11, OCI-AML3 and SET-2). Exploiting the mechanistic redundancy built in the library, we identified target-level sensitivities in MECOM-r AML cells and relative activity as compared to other AML subtypes.
# A collection of 2480 mechanistically annotated dugs (MIPE v5.0) was used to screen four 3q26.2 rearranged AML cell lines and three non-3q26.2 rearranged AML cell lines. This library purposely exploits redundancy by including multiple inhibitors of key onco-targets, while simultaneously encompassing mechanistic diversity, targeting more than 800 distinct mechanisms of action. Briefly, cells were seeded in 5 uL of growth media using a Multidrop Combi dispenser into 1536 well white polystyrene tissue culture treated plates (Corning) at a density of 500cells/well. For each cell-line, for each of the 2480 drugs in MIPE v5.0 library, an 11-point dose curve was generated via a 1536 pin-tool. Plates were incubated for 48 hr at standard incubator conditions, covered by a stainless steel gasketed lid to prevent evaporation. Cell viability was determined by luminescence based, Cell Titer Glo assay (Promega). In detail, 3 uL of Cell Titer Glo were added to each well and plates were incubated at room temperature for 15 min with a stainless-steel lid in place. Luminescence readings were taken using a Viewlux (PerkinElmer) with a 2 s exposure time per plate. Compound dose-response curves were normalized to DMSO and empty well controls on each plate. Quantitative drug activity data from dose-response curves was determined utilizing area Under the Curve (AUC) and Z-transformed AUC (Z-AUC, a mean-centering transformation applied to each individual cell-line screened).
# Potency means the concentration at half of the fitted maximal effect.
SMILES,viability (% of control),Potency
C=C1[C@H](CO)[C@@H](O)C[C@@H]1n1cnc2c(=O)[nH]c(N)nc21,113% (inactive),–
COc1cc(C)c(Sc2cnc(NC(=O)c3ccc(CNC(C)C(C)C)cc3)s2)cc1C(=O)N1CCN(C(C)=O)CC1 (stereo not given),–,16.6 µM (active)
Cc1cc(C(=O)Nc2cc(Oc3ccc4nc(NC(=O)C5CC5)cn4n3)ccc2C)n(C)n1,–,1.32 µM (active)
OC[C@H]1OC(O)C[C@@H](O)[C@H]1O (stereo not given in full),106% (inactive),–
COC(=O)Nc1ccc(-c2nc(N3CCOCC3)c3cnn(C4CCN(Cc5cccnc5)CC4)c3n2)cc1,–,1.18 µM (active)
CCc1ccc(C(=O)Nc2cc(CN3CCN(C)CC3)cc(C(F)(F)F)c2)cc1C#Cc1cnc2ccnn2c1,–,1.86 µM (active)
COc1ccc(-n2c(SCCCN3C(=O)c4cccc5cccc(c45)C3=O)nnc2-c2ccncc2)cc1,92.7% (inactive),–
Cc1ccc(S(=O)(=O)NC(=O)NN2CC3CCCC3C2)cc1 (stereo not given),106% (inactive),–
C=CC(=O)Nc1cc2c(Nc3ccc(F)c(Cl)c3)ncnc2cc1OCCCN1CCOCC1,–,2.63 µM (active)
CS(=O)(=O)Oc1ccc2c(NC(N)=O)c(C(=O)c3ccc(Cl)cc3Cl)oc2c1,100% (inactive),–
Cc1ccc(NC(=O)C2(c3ccc4c(c3)OC(F)(F)O4)CC2)nc1-c1cccc(C(=O)O)c1,85.4% (inactive),–
COc1ccc2c(Oc3ccc(NC(=O)c4c(C)n(CC(C)(C)O)n(-c5ccccc5)c4=O)nc3)ccnc2c1,–,3.32 µM (active)
CS(=O)(=O)N1CCC(NC(=O)c2[nH]ncc2NC(=O)c2c(Cl)cccc2Cl)CC1,–,2.09 µM (active)
Nc1nc2ccc(OC(F)(F)F)cc2s1,–,16.6 µM (active)
CC(C)c1c(C(=O)Nc2ccccc2)c(-c2ccccc2)c(-c2ccc(F)cc2)n1CC[C@@H](O)C[C@@H](O)CC(=O)O,–,10.2 µM (active)
O=C(Nc1nnc(-c2ccco2)o1)c1cc(-c2ccccc2)nc2ccccc12,–,10.5 µM (active)
CN1CCN(c2ccc(C(=O)Nc3n[nH]c4ccc(Cc5cc(F)cc(F)c5)cc34)c(NC3CCOCC3)c2)CC1,–,5.9 µM (active)
Cc1ccc2c(=O)c3cccc(CC(=O)O)c3oc2c1C,94.3% (inactive),–
COc1cc2ncn(-c3cc(OCc4ccccc4S(C)(=O)=O)c(C#N)s3)c2cc1OC,85.5% (inactive),–
Cc1ccc(NC(=O)c2ccc(CN3CCN(C)CC3)cc2)cc1Nc1nc(-c2cccnc2)cs1,–,5.25 µM (active)

SMILES,viability (% of control),Potency
O[C@@H](COc1cccc2ncccc12)CN1CCN(C2c3ccccc3[C@@H]3[C@H](c4ccccc42)C3(F)F)CC1 (stereo not given in full),–,26.3 µM (active)
CC(C)[C@](O)(c1ccc2cc(OC(F)F)c(OC(F)F)cc2c1)c1cn[nH]n1,–,18.6 µM (active)
O=C(c1ccccc1)c1ccc2n1CCC2C(=O)O (stereo not given),87.5% (inactive),–
COc1cc2c(Nc3ccc(Br)cc3F)ncnc2cc1OCC1CCN(C)CC1,–,2.63 µM (active)
O=C(Nc1ccc2[nH]nc(-c3ccncc3)c2c1)[C@@H]1CCN(CC(=O)N2CCN(c3ccc(-c4ncccn4)cc3)CC2)C1,–,1.05 µM (active)
CN1CCN(c2ccc(-c3cccc(CN4CCOCC4)c3)cc2NC(=O)c2c[nH]c(=O)cc2C(F)(F)F)CC1,89.8% (inactive),–
CCC(C)SSc1ncc[nH]1 (stereo not given),–,9.34 µM (active)
NC(=O)c1ccc2nc(-c3ccc(Oc4ccc(Cl)cc4)cc3)[nH]c2c1,–,16.6 µM (active)
Cc1cc2c(C(C)C)c(O)c(O)c(C=O)c2c(O)c1-c1c(C)cc2c(C(C)C)c(O)c(O)c(C=O)c2c1O,–,9.34 µM (active)
CC(C(=O)O)c1ccc2c(c1)CC(=O)c1ccccc1S2 (stereo not given),92.5% (inactive),–
Nc1ncnc2c1c(-c1cccc(OCc3ccccc3)c1)cn2C1CC(CN2CCC2)C1 (stereo not given),–,18.6 µM (active)
CC(C)N(CCCNC(=O)Nc1ccc(C(C)(C)C)cc1)C[C@H]1O[C@@H](n2ccc3c(N)ncnc32)[C@H](O)[C@@H]1O,92.9% (inactive),–
COC(=O)Nc1ccc(-c2nc(N3CCOCC3)c3cnn(C4CCN(C(=O)OC)CC4)c3n2)cc1,–,0.742 µM (active)
Cc1cc(Nc2ncnc3ccc(-c4ccc(CNCCS(C)(=O)=O)o4)cc23)ccc1Oc1ccn2ncnc2c1,83% (inactive),–
CCOCC(O)COc1ccc(NC(=O)CC[S+](C)C)cc1 (stereo not given),85.3% (inactive),–
Cc1c(C)n(Cc2ccc(-c3ccccc3C(=O)O)cc2)c2ccc(C(=O)N[C@@H](C)c3ccc([N+](=O)[O-])cc3)cc12,104% (inactive),–
CCOC(=O)C(C)Oc1cccc2c(=O)n(CC(=O)Nc3ccc4c(c3)OCCO4)ccc12 (stereo not given),107% (inactive),–
Nc1ccn(C[C@@H](CO)OCP(=O)(O)O)c(=O)n1,82.3% [at 8.46 µM] (inactive),–
CCN(CC)CCNC(=O)c1ccc2nc(-c3ccccc3)c(-c3ccc(CN4CCC(n5c(=O)[nH]c6ccccc65)CC4)cc3)nc2c1,–,8.33 µM (active)
Cc1cnc(-c2cc(N3CCN(C(=O)CCS(C)(=O)=O)CC3)ncc2Cl)c(C)c1,104% (inactive),–
